Experimental data: PubChem BioAssay (NCI)
This is part of a sample that, as a whole, favours compounds with a hit. Of some 83,000 tested, about 20% had one in any assay.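 Activity criterion: percent growth below 10, measured after cells in 96-well plates were exposed to a single compound concentration for 48 hours.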

Columns and labels:
Test in all cases: NCI-60 one-dose screen, 48 h (100 = growth as untreated, 0 = no growth, -100 = all killed)
Conditions in all cases: 10 µM unless noted
RPMI-8226 leukemia = test system: RPMI-8226 leukemia
OVCAR-8 ovarian = test system: OVCAR-8 ovarian
OVCAR-5 ovarian = test system: OVCAR-5 ovarian
OVCAR-4 ovarian = test system: OVCAR-4 ovarian
SK-OV-3 ovarian = test system: SK-OV-3 ovarian
IGROV1 ovarian = test system: IGROV1 ovarian
OVCAR-3 ovarian = test system: OVCAR-3 ovarian
HS 578T breast = test system: HS 578T breast
T-47D breast = test system: T-47D breast
BT-549 breast = test system: BT-549 breast
MDA-MB-435 melanoma = test system: MDA-MB-435 melanoma
SW-620 colon = test system: SW-620 colon
MCF7 breast = test system: MCF7 breast
HCT-116 colon = test system: HCT-116 colon
HCC-2998 colon = test system: HCC-2998 colon
KM12 colon = test system: KM12 colon
NCI/ADR-RES ovarian = test system: NCI/ADR-RES ovarian

Measured: growth

O=C(NN(C(=O)c1ccccc1)c1cccs1)c1ccccc1
inactive: RPMI-8226 leukemia 94.4% | OVCAR-8 ovarian 120% | OVCAR-5 ovarian 105% | OVCAR-4 ovarian 106% | SK-OV-3 ovarian 102% | IGROV1 ovarian 102% | OVCAR-3 ovarian 115% | HS 578T breast 104% | T-47D breast 94.9% | BT-549 breast 98% | MDA-MB-435 melanoma 124% | SW-620 colon 104% | MCF7 breast 110% | HCT-116 colon 93.7% | HCC-2998 colon 103% | KM12 colon 117%

O=C1NCC(Nc2ccc(Br)cc2Cl)C(=O)N1 (stereo not given)
inactive: RPMI-8226 leukemia 110% | OVCAR-8 ovarian 130% | OVCAR-5 ovarian 100% | OVCAR-4 ovarian 111% | SK-OV-3 ovarian 105% | IGROV1 ovarian 108% | OVCAR-3 ovarian 114% | HS 578T breast 105% | NCI/ADR-RES ovarian 107% | T-47D breast 99.6% | MDA-MB-435 melanoma 111% | SW-620 colon 100% | MCF7 breast 103% | HCT-116 colon 102% | HCC-2998 colon 116% | KM12 colon 108%

O=c1ccn(C2CCCO2)c(=O)[nH]1 (stereo not given)
inactive: RPMI-8226 leukemia 108% | OVCAR-8 ovarian 102% | OVCAR-5 ovarian 111% | OVCAR-4 ovarian 119% | SK-OV-3 ovarian 112% | IGROV1 ovarian 114% | OVCAR-3 ovarian 115% | HS 578T breast 112% | NCI/ADR-RES ovarian 110% | T-47D breast 105% | MDA-MB-435 melanoma 103% | SW-620 colon 102% | MCF7 breast 99.4% | HCT-116 colon 97.2% | HCC-2998 colon 104% | KM12 colon 108%

N#Cc1c(N2CCOCC2)nc2sc3cc(Cl)ccc3n2c1=N
inactive: RPMI-8226 leukemia 94.4% | OVCAR-8 ovarian 95.7% | OVCAR-5 ovarian 95.2% | OVCAR-4 ovarian 102% | SK-OV-3 ovarian 67.3% | IGROV1 ovarian 67.2% | OVCAR-3 ovarian 104% | HS 578T breast 66.8% | T-47D breast 33.1% | BT-549 breast 129% | MDA-MB-435 melanoma 114% | SW-620 colon 98.3% | MCF7 breast 74.7% | HCT-116 colon 103% | HCC-2998 colon 122% | KM12 colon 82.3%

CCC1=C(c2ccc(OC)cc2)C(C)Oc2cc(OC(C)=O)ccc21 (stereo not given)
inactive: RPMI-8226 leukemia 75.6% | OVCAR-8 ovarian 68.8% | OVCAR-5 ovarian 128% | OVCAR-4 ovarian 72.4% | SK-OV-3 ovarian 80.6% | IGROV1 ovarian 104% | OVCAR-3 ovarian 86.9% | HS 578T breast 83.5% | NCI/ADR-RES ovarian 75.6% | T-47D breast 65.4% | MDA-MB-435 melanoma 40.7% | SW-620 colon 90.5% | MCF7 breast 82.4% | HCT-116 colon 74.5% | HCC-2998 colon 107% | KM12 colon 77.7%

O=C(Nc1nc(-c2ccccc2)cs1)c1cc(O)c(O)c(O)c1
inactive: RPMI-8226 leukemia 17.8% | OVCAR-8 ovarian 39% | OVCAR-5 ovarian 89.4% | OVCAR-4 ovarian 44.5% | SK-OV-3 ovarian 70% | IGROV1 ovarian 33.2% | OVCAR-3 ovarian 22.3% | HS 578T breast 73.6% | NCI/ADR-RES ovarian 47% | T-47D breast 31.2% | MDA-MB-435 melanoma 61% | SW-620 colon 39.7% | MCF7 breast 58.4% | HCT-116 colon 25.9% | KM12 colon 64.7%

CCN(CC)CCOc1ccccc1-n1c(C)ccc1-c1ccccc1
inactive: RPMI-8226 leukemia 63.2% | OVCAR-8 ovarian 97.5% | OVCAR-5 ovarian 101% | OVCAR-4 ovarian 106% | SK-OV-3 ovarian 99.5% | IGROV1 ovarian 71.4% | OVCAR-3 ovarian 78.9% | HS 578T breast 82.5% | NCI/ADR-RES ovarian 85.4% | T-47D breast 91.9% | MDA-MB-435 melanoma 42.1% | SW-620 colon 36.7% | MCF7 breast 98.3% | HCC-2998 colon 24.2% | KM12 colon 50.6%
